Read-out in assay [1]: C-C motif chemokine 2 (Homo sapiens) (UniProt P13500)
The assay is described as follows: BSK_KF3CT_MCP1: BioMAP Diversity Plus: KF3CT Assay for Monocyte Chemoattractant Protein 1 (MCP1/CCL2) Biomarker Activity (AID 2283073). The conditions noted are these: primary human keratinocytes with fibroblasts; actives raise or lower the signal. In outline: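 Keratinocytes and foreskin fibroblasts were co-cultured, dosed with chemical, and sampled 24 h later. MCP-1 was quantified by ELISA, and the endpoint was analyzed with bidirectional fitting using DMSO as negative control.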

Read-out in assay [2]: Matrix Metallopeptidase 9 (MMP9), MMP9 (gene 4318)
Kind of assay: BSK_KF3CT_MMP9: BioMAP Diversity Plus: KF3CT Assay for Matrix Metallopeptidase 9 (MMP9) Biomarker Activity (AID 2283074).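 As to AC50: MMP9 protein level quantified by ELISA in the co-culture.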 The conditions noted are these: primary human keratinocytes with fibroblasts; actives raise or lower the signal. In outline:
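Keratinocyte plus foreskin fibroblast human primary skin co-culture was dosed with chemical and MMP-9 was quantified by ELISA 24 h later. Bidirectional curve fitting used DMSO as negative control and activity baseline.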

Read-out in assay [3]: urokinase plasminogen activator (uPA), PLAU (gene 5328)
The assay is described as follows: BSK_KF3CT_uPA: BioMAP Diversity Plus: KF3CT Assay for urokinase plasminogen activator (uPA) Biomarker Activity (AID 2283075). Conditions: primary human keratinocytes with fibroblasts; actives raise or lower the signal. In outline: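 Human keratinocyte plus foreskin fibroblast primary co-culture exposed to chemical for 24 h. uPA levels were quantified by ELISA, and activity was fitted bidirectionally against a DMSO negative-control baseline.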

Read-out in assay [4]: CD40, CD40 (gene 958)
Kind of assay: BSK_LPS_CD40: BioMAP Diversity Plus: LPS Assay for CD40 Biomarker Activity (AID 2283076). The conditions noted are these: primary human HUVEC with PBMC; actives raise or lower the signal. Summed up:
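CD40 signal, measured by ELISA, is fitted in both directions relative to DMSO vehicle. The system is an LPS-driven human vascular primary co-culture of endothelial cells and PBMC, sampled 24 h after compound addition.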

Read-out in assay [5]: E-selectin (Homo sapiens) (UniProt P16581)
Kind of assay: BSK_LPS_Eselectin: BioMAP Diversity Plus: LPS Assay for Eselectin Biomarker Activity (AID 2283077). Conditions: primary human HUVEC with PBMC; actives raise or lower the signal. In outline:
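Signal of E-selectin, detected by ELISA, served as the endpoint; cells were umbilical vein endothelium with PBMC, read 24 h after treatment. DMSO defined baseline, and both increases and decreases were fitted.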

Read-out in assay [6]: Interleukin-8 (IL8), CXCL8 (gene 3576)
The assay is described as follows: BSK_LPS_IL8: BioMAP Diversity Plus: LPS Assay for Interleukin-8 (IL8) Biomarker Activity (AID 2283078). Conditions: primary human HUVEC with PBMC; actives raise or lower the signal. Summed up: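 Endothelial cells and PBMC from human donors are co-cultured, treated with chemicals and LPS, then assayed for IL-8 by ELISA after 24 h. Parallel SRB staining (0.1% SRB after 10% TCA fixation, 560 nm) flags cytotoxicity.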

Assay [7] can be described thus: BSK_LPS_SRB: Viability Assessment in the BioMAP Diversity Plus: LPS Assay (AID 2283079).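 Also: total protein by sulforhodamine B absorbance as a cytotoxicity measure; measured one day after compound addition.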 The conditions noted are these: primary human HUVEC with PBMC. Summed up: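 Overt cytotoxicity was gauged by sulforhodamine B total-protein staining in a primary human vascular endothelial and mononuclear cell co-culture 24 h post-dosing. Activity was fitted in both directions relative to DMSO.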

Read-out in assay [8]: Interleukin-1 alpha (IL1a), IL1A (gene 3552)
Kind of assay: BSK_LPS_IL1a: BioMAP Diversity Plus: LPS Assay for Interleukin-1 alpha (IL1a) Biomarker Activity (AID 2283080). Conditions: primary human HUVEC with PBMC; actives raise or lower the signal. In outline:
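Measured: IL-1 alpha via ELISA at 24 h in LPS-activated human umbilical vein endothelium–PBMC co-culture. Baseline: DMSO, bidirectional fitting.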

Read-out in assay [9]: Monocyte Chemoattractant Protein-1 (MCP1), CCL2 (gene 6347)
Kind of assay: BSK_LPS_MCP1: BioMAP Diversity Plus: LPS Assay for Monocyte Chemoattractant Protein-1 (MCP1) Biomarker Activity (AID 2283081).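 As to AC50: secreted MCP-1 protein quantified by ELISA in culture supernatant.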 Conditions: primary human HUVEC with PBMC; actives raise or lower the signal. Summed up:
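LPS-stimulated HUVEC/PBMC co-culture; chemical, 24 h; MCP-1 by ELISA; bidirectional fit vs DMSO; cytotoxicity via SRB (0.1% stain, 10% TCA fix, 560 nm) in parallel wells.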

The nature of assay [10]: BSK_LPS_PGE2: BioMAP Diversity Plus: LPS Assay for Prostaglandin E2 (PGE2) Biomarker Activity (AID 2283082).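 As to AC50: secreted prostaglandin E2 measured by ELISA in LPS-stimulated co-culture.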 The conditions noted are these: primary human HUVEC with PBMC; actives raise or lower the signal. Summed up: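 LPS-activated HUVEC/PBMC co-culture; cmpd dosed, 24 h; PGE2 by ELISA; bidirectional fit vs DMSO; SRB (0.1%, TCA-fixed, 560 nm) in parallel plates for overt cytotox.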

Read-out in assay [11]: Macrophage colony-stimulating factor (MCSF), CSF1 (gene 1435)
Kind of assay: BSK_LPS_MCSF: BioMAP Diversity Plus: LPS Assay for Macrophage colony-stimulating factor (MCSF) Biomarker Activity (AID 2283083). The conditions noted are these: primary human HUVEC with PBMC; actives raise or lower the signal. Summed up: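 Compound is added to a human vascular primary co-culture of umbilical vein endothelium and blood mononuclear cells. After 24 h, M-CSF is quantified by ELISA. Signal changes are fitted in both directions against DMSO.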

Read-out in assay [12]: Tumor necrosis factor (Homo sapiens) (UniProt P01375)
The assay is described as follows: BSK_LPS_TNFa: BioMAP Diversity Plus: LPS Assay for Tumour Necrosis Factor alpha (TNFa) Biomarker Activity (AID 2283085). The conditions noted are these: primary human HUVEC with PBMC; actives raise or lower the signal. In outline:
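Read-out is ELISA of TNFa in primary human endothelial cell–PBMC co-cultures at 24 h after compound. Activity in either direction was fitted against DMSO.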

Read-out in assay [13]: Vascular cell adhesion molecule 1 (VCAM1), VCAM1 (gene 7412)
Kind of assay: BSK_LPS_VCAM1: BioMAP Diversity Plus: LPS Assay for Vascular cell adhesion molecule 1 (VCAM1) Biomarker Activity (AID 2283086). Conditions: primary human HUVEC with PBMC; actives raise or lower the signal. Summed up: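 HUVEC + PBMC co-culture, LPS system; compound 24 h; VCAM-1 by ELISA; bidirectional fit vs DMSO control; parallel SRB (0.1%, TCA-fixed, 560 nm) for cytotoxicity.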

Read-out in a further assay: CD38, CD38 (gene 952)
The assay is described as follows: BSK_SAg_CD38: BioMAP Diversity Plus: SAg Assay for CD38 Biomarker Activity (AID 2283087). The conditions noted are these: primary human HUVEC with PBMC; actives raise or lower the signal. In outline:
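Human HUVEC plus PBMC co-culture stimulated with superantigen; CD38 measured by ELISA 24 h after chemical dosing. Fluorescence read-out, bidirectional fit against DMSO; cytotoxicity tracked in parallel by SRB and Alamar Blue.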

Read-out in assay [14]: CD40, CD40 (gene 958)
Kind of assay: BSK_SAg_CD40: BioMAP Diversity Plus: SAg Assay for CD40 Biomarker Activity (AID 2283088). The conditions noted are these: primary human HUVEC with PBMC; actives raise or lower the signal. In outline: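 Fluorescence ELISA read-out of CD40 from umbilical vein endothelium plus peripheral blood mononuclear cells, sampled 24 h after dosing. Values come from bidirectional curve fitting with DMSO as baseline.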

Read-out in the next assay: CD69, CD69 (gene 969)
The assay is described as follows: BSK_SAg_CD69: BioMAP Diversity Plus: SAg Assay for CD69 Biomarker Activity (AID 2283089).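 As to AC50: cell surface CD69 protein quantified by ELISA with fluorescence detection.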 The conditions noted are these: primary human HUVEC with PBMC; actives raise or lower the signal. Summed up: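 HUVEC co-cultured with PBMC were dosed with chemical, and CD69 was measured by ELISA with fluorescence read-out 24 h later. Bidirectional curve fitting used DMSO as negative control and activity baseline.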

Read-out in assay [15]: Monocyte Chemoattractant Protein-1 (MCP1), CCL2 (gene 6347)
Kind of assay: BSK_SAg_MCP1: BioMAP Diversity Plus: SAg Assay for Monocyte Chemoattractant Protein-1 (MCP1) Biomarker Activity (AID 2283090). Conditions: primary human HUVEC with PBMC; actives raise or lower the signal. Summed up: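 MCP-1 levels in the endothelial–PBMC SAg co-culture were quantified by ELISA at 24 h post-dosing; both increases and decreases versus DMSO scored. Cytotoxicity monitored by SRB total protein in parallel cultures.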

Read-out in assay [16]: E-selectin (Homo sapiens) (UniProt P16581)
The assay is described as follows: BSK_SAg_Eselectin: BioMAP Diversity Plus: SAg Assay for Eselectin Biomarker Activity (AID 2283091). The conditions noted are these: primary human HUVEC with PBMC; actives raise or lower the signal. Summed up: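 Primary human endothelial cells and peripheral blood mononuclear cells were co-cultured and exposed to chemical for 24 hours. E-selectin levels were then quantified by ELISA, with bidirectional curve fitting normalised to DMSO controls.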

Read-out in assay [17]: Monokine induced gamma interferon (MIG), CXCL9 (gene 4283)
The assay is described as follows: BSK_SAg_MIG: BioMAP Diversity Plus: SAg Assay for Monokine induced gamma interferon (MIG) Biomarker Activity (AID 2283092). Conditions: primary human HUVEC with PBMC; actives raise or lower the signal. In outline: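 HUVEC plus human PBMC co-culture, chemicals dosed and MIG (CXCL9) quantified by ELISA at 24 h. Bidirectional curve fitting against DMSO as negative control and baseline, so both gain and loss of signal count as activity.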

SMILES strings stand for the structures. Calls of active or inactive are those of the source. The calls were made as follows: active = hit-call score of the fitted dose curve at least 0.9, where 1 is the maximum; inactive = score below 0.9.

Chain of Tumor necrosis factor (Homo sapiens) (P01375 whole entry, looked up): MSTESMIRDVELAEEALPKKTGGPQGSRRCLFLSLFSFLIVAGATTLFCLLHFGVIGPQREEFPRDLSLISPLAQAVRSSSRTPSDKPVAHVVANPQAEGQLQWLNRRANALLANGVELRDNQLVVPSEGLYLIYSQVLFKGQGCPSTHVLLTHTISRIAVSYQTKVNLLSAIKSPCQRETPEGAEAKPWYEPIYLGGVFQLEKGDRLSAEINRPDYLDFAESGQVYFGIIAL
Chain of E-selectin (Homo sapiens) (P16581 whole entry, looked up): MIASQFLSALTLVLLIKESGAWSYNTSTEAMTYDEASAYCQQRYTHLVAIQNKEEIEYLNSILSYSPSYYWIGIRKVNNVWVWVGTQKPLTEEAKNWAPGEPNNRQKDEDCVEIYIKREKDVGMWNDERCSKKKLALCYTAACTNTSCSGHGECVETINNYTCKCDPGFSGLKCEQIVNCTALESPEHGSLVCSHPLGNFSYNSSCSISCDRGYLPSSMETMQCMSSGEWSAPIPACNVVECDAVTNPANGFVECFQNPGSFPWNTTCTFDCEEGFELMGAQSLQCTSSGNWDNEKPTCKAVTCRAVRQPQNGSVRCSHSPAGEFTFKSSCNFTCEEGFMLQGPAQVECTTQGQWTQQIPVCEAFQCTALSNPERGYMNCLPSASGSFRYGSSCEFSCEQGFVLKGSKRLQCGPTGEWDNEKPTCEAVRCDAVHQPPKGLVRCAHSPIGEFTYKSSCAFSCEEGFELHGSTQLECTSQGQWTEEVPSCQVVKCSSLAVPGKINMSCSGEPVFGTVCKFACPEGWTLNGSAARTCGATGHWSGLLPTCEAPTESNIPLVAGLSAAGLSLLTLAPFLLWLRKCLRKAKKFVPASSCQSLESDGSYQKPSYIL

The AC50 is the concentration giving half of the maximal activity seen. `CN(C)c1ccc(C(=C2C=CC(=[N+](C)C)C=C2)c2ccccc2)cc1`: the AC50 is 699 nM (active) in assay [1]; 20.7 nM (active) in [2]; 465 nM (active) in [3]; 13.3 nM (active) with CD40, CD40 (gene 958) [4]; 8.2 nM (active) in assay [5]; 149 nM (active) in [7]. Further, the AC50 was 9.44 nM (active) in assay [8]; 13.3 nM (active) in assay [9]; 8.2 nM (active) in assay [10]; 37.9 nM (active) in assay [11]; 13.8 nM (active) in assay [12]; 7.81 nM (active) in assay [13]. Moreover, the AC50 in the assay with CD38, CD38 (gene 952) is 53.5 nM (active); in the assay with CD40, CD40 (gene 958) [14] it was 8.57 nM (active); with CD69, CD69 (gene 969), 3.38 nM (active); in assay [15] it was 26 nM (active); in assay [16], 8.2 nM (active). Also, in [6], the result was inactive.

With `OCC(CO)(CBr)CBr`, the outcome is “inactive” in [1]; “inactive” in assay [2]; “inactive” in assay [3]; “inactive” with CD40, CD40 (gene 958) [4]; “inactive” in assay [5]; “inactive” in assay [6]. Also, the result in assay [7], in assay [8], in assay [9], in [10], in [11] and in [12] was inactive. The outcome in assay [13] is “inactive”; in the assay with CD38, CD38 (gene 952) it was “inactive”; with CD40, CD40 (gene 958) [14], “inactive”; with CD69, CD69 (gene 969) it was “inactive”; in [15], “inactive”; in assay [16], “inactive”.

Turning to `COc1cc(OC)nc(NC(=O)NS(=O)(=O)Nc2ccccc2C(=O)N(C)C)n1`, the outcome was “inactive” in assay [1]; “inactive” in assay [2]; “inactive” in assay [3]; “inactive” with CD40, CD40 (gene 958) [4]; “inactive” in assay [5]; “inactive” in assay [7]. Moreover, the outcome in [9] is “inactive”; in assay [10], “inactive”; in [11] it was “inactive”; in [12], “inactive”; in [13], “inactive”; with CD38, CD38 (gene 952), “inactive”. Also, the outcome with CD40, CD40 (gene 958) [14] was “inactive”; with CD69, CD69 (gene 969), “inactive”; in assay [15], “inactive”; in [16], “inactive”; in [17], “inactive”. For the same molecule, the AC50 in assay [6] is 55 nM (active); in [8] it was 63.7 nM (active).

For `COc1cccc(O)c1`, the outcome in [1] is “inactive”; in assay [2], “inactive”; in assay [3], “inactive”; with CD40, CD40 (gene 958) [4], “inactive”; in assay [5] it was “inactive”; in [6], “inactive”. In addition, the result in assay [7], in assay [8], in assay [9], in assay [10], in assay [11] and in assay [12] was inactive. Besides, the outcome in assay [13] was “inactive”; in the assay with CD38, CD38 (gene 952) it was “inactive”; with CD40, CD40 (gene 958) [14] it was “inactive”; with CD69, CD69 (gene 969) it was “inactive”; in assay [15], “inactive”; in [16], “inactive”.

(Values after PubChem BioAssay (EPA / NIEHS).)
